# According to PubChem BioAssay:
# Values joined by “and” are separate entries in the source; they are usually repeats but may differ in a detail not shown here. Identical values can stand only once. Inconclusive results are not listed. Active and inactive are the calls of the source. Unless noted, the limit is not given here; nearly all actives have AC50 up to about 26 µM.
# Assays:
# [1] = growth inhibition of DIPG glioma cells, dose response, cell-based, SU-DIPG-XVII, MIPE5.0, CellTiter-Glo, qHTS (AID 1347060); details: SU-DIPG-XVII viability, CellTiter-Glo ATP luminescence;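 as to AC50: cells exposed to compound for 48 hours before viability readout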
# [2] = growth inhibition of DIPG glioma cells, dose response, cell-based, SU-DIPG-XIII, MIPE4.0, CellTiter-Glo, qHTS (AID 1347061; cut-off not given, nearly all actives have AC50 up to about 37 µM;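 also: cells exposed to compound for 48 hours before readout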); details: SU-DIPG-XIII viability, CellTiter-Glo ATP luminescence
# [3] = growth inhibition of DIPG glioma cells, dose response, cell-based, JHH-DIPG-1, MIPE4.0, CellTiter-Glo, qHTS (AID 1347062; cut-off not given, nearly all actives have AC50 up to about 27 µM;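 as to AC50: cells exposed to compound for two days before readout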); details: JHH-DIPG-1 viability, CellTiter-Glo ATP luminescence
# [4] = growth inhibition of DIPG glioma cells, dose response, cell-based, SU-DIPG-IV, MIPE4.0, CellTiter-Glo, qHTS (AID 1347063; cut-off not given, nearly all actives have AC50 up to about 30 µM;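 also: compound exposure lasted 48 hours before the viability readout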); details: SU-DIPG-IV viability, CellTiter-Glo ATP luminescence
# [5] = growth inhibition of DIPG glioma cells, dose response, cell-based, SU-DIPG-XIII, MIPE5.0, CellTiter-Glo, qHTS (AID 1347064; cut-off not given, nearly all actives have AC50 up to about 23 µM;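 as to AC50: cells exposed to compound for 48 hours before the viability read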); details: SU-DIPG-XIII viability, CellTiter-Glo ATP luminescence
# [6] = viability loss in pontine glioma line – cell-based, SU-DIPG-XXV, MIPE5.0, CellTiter-Glo, qHTS, dose response (AID 1347065); details: CellTiter-Glo ATP luminescence;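 also: cells exposed to compound for 48 hours before ATP readout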
# [7] = SU-DIPG-VI glioma cell viability, MIPE4.0 library, CellTiter-Glo luminescence, qHTS (AID 1347066; cut-off not given, nearly all actives have AC50 up to about 30 µM;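 also: cells exposed to compound for 48 hours before readout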); details: CellTiter-Glo ATP luminescence
# [8] = JHH-DIPG-1 glioma cell viability, MIPE5.0 library, CellTiter-Glo luminescence, qHTS (AID 1347067); details: JHH-DIPG-1 glioma viability, CellTiter-Glo ATP luminescence;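 also: cells exposed to compound for 48 hours before readout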
# [9] = SU-DIPG-XXV glioma cell viability, MIPE5.0 library, qHTS (AID 1347068; cut-off not given, nearly all actives have IC50 up to about 30 µM;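 as to IC50: cells exposed to compound for 48 hours before viability readout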)
# [10] = modifiers of HSF1 nuclear foci, imaging, Selleck Cancer Library (AID 1347162; in the data active = plate-normalised HSF1 focus index below about 0.46); details: human cells, at 10 µM; SSMD: measured here: HSF1 foci SSMD mean; cell count: measured here: cell number; plate-normalised HSF1 focus index: stronger effect = lower value
# [11] = sensitizers of A549 cells to miR-34 induction, primary screen, imaging, A549 dox-inducible miR-34, nuclei and caspase counts (AID 1347080;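 active = compounds whose cell count with miR-34 switched on is under 0.7 times the count with it off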); details: A549 miR-34 inducible, Hoechst nuclei count, 48 h
# [12] = survival rescue of mitochondrial mutant cells in low glucose, primary screen, MELAS cybrids, Rieske KO mouse fibroblasts, CellTiter-Glo (AID 1508586;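 active = mean z-score across replicates of 1.96 or higher in either the MELAS or the Rieske mutant cell line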;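 also: z relative to plate mean and SD of compound and empty wells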)
# [13] = stronger effect = lower value, cell number ratio, induced over uninduced
# [14] = measured here: relative caspase fold change +Dox/-Dox
# [15] = measured here: total cells with miR-34 induction, stronger effect = lower value
# [16] = measured here: total cells without miR-34 induction
# [17] = MELAS cybrid survival, CellTiter-Glo 48 h, stronger effect = higher value
# [18] = Rieske KO mouse fibroblast survival, CellTiter-Glo 72 h
smiles,measurement,setting,value
CC(C)c1ccc(Cn2ccc3c4c(N)nc(NC5CC5)nc4ccc32)cc1,AC50,[1],2.63 µM (active)
same,AC50,[2],20.9 µM (active)
same,AC50,[3],4.69 µM (active)
same,AC50,[4],4.18 µM (active)
same,AC50,[5],6.61 µM (active)
same,AC50,[6],2.63 µM (active)
same,AC50,[7],18.7 µM (active)
same,AC50,[8],5.25 µM (active)
same,IC50,[9],3.72 µM (active)
same,SSMD,[10],-7.04
same,cell count,[10],3190
same,plate-normalised HSF1 focus index,[10],0.581 (inactive)
c1ccc(CNc2nc(NCc3ccccc3)c3ccccc3n2)cc1,AC50,[1],14.8 µM (active)
same,AC50,[2],7.43 µM (active)
same,AC50,[3],23.5 µM (active)
same,AC50,[4],20.9 µM (active)
same,AC50,[5],16.6 µM (active)
same,AC50,[6],9.34 µM (active)
same,AC50,[7],23.5 µM (active)
same,AC50,[8],10.5 µM (active)
same,IC50,[9],29.5 µM (active)
same,fold change,[11]; [13],0.814 (inactive)
same,fold change,[11]; [14],0.477
same,cell count,[11]; [15],3510
same,cell count,[11]; [16],4310
same,z-score,[12]; [17],-0.415 (inactive)
same,z-score,[12]; [18],-0.855
Cc1cccc(-c2[nH]ncc2-c2ccc3ncccc3n2)n1,outcome,[1],inactive
same,outcome,[2],inactive
same,outcome,[3],inactive
same,outcome,[4],inactive
same,outcome,[5],inactive
same,outcome,[6],inactive
same,outcome,[7],inactive
same,outcome,[8],inactive
same,outcome,[9],inactive
same,fold change,[11]; [13],0.969 (inactive) and 0.891 (inactive)
same,fold change,[11]; [14],0.983 and 0.417
same,cell count,[11]; [15],9850 and 8880
same,cell count,[11]; [16],10200 and 9960
same,z-score,[12]; [17],-0.572 (inactive)
same,z-score,[12]; [18],0.111
CC(C)(OCc1nn(Cc2ccccc2)c2ccccc12)C(=O)O,outcome,[1],inactive
same,outcome,[2],inactive
same,outcome,[3],inactive
same,outcome,[4],inactive
same,outcome,[5],inactive
same,outcome,[6],inactive
same,outcome,[7],inactive
same,outcome,[8],inactive
same,outcome,[9],inactive
same,fold change,[11]; [13],0.935 (inactive)
same,fold change,[11]; [14],0.724
same,cell count,[11]; [15],9310
same,cell count,[11]; [16],9960
same,z-score,[12]; [17],-0.401 (inactive)
same,z-score,[12]; [18],-0.561
